CtBP-E1A blk: qHTS Assay for Inhibitors of the CtBP/E1A Interaction. CtBP / adenovirus E1A interaction (AlphaScreen). AlphaScreen GST-E1A/His-CtBP binding, 1536-well; hits give low values. activity change, % (test concentration not listed). actives 0.49% (n = 340,000). AID 651724, 2012; in the data active means activity change below about -65%; inconclusive means mostly about -30% to -63%
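Steps: dispense buffer (Tris pH 8.0, NaCl 300 mM, TCEP 1 mM, BSA, Tween 20); add 5X protein mix (GST-E1A, His-CtBP, 125 nM each); pin 23 nL compound; 2 h at 37 °C, dark; add 5X beads (50 ug/mL); 1 h; read.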
JMJD2A Tudor: qHTS Assay for Inhibitors of JMJD2A-Tudor Domain; Potency, µM (top dose mostly 114 µM), actives largely listed as inhibitors; AlphaScreen JMJD2A-Tudor / H3K4me3 peptide binding; actives 4.4% (n = 390,000); further: nearly all actives have a fitted effect of over 50% in size
Six1-Eya2 blk: qHTS Assay for Inhibitors of the Six1/Eya2 Interaction. actives 0.56% (n = 360,000). AlphaScreen GST-Six1/His-Eya2 binding, biochemical; hits give low values. AID 651725, 2012. activity change, % (test concentration not listed); in the data active means activity change below about -65%; inconclusive means mostly about -30% to -63%
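AlphaScreen with GST-Six1 and His-Eya2 (5X mix: 250 nM and 500 nM), glutathione donor and nickel acceptor beads; buffer 50 mM Tris pH 8.0, 300 mM NaCl, 1 mM TCEP; 1 h at 37 C in the dark.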
HP1b binding inh: HTS for Inhibitors of HP1-beta Chromodomain Interactions with Methylated Histone Tails; Chromobox protein homolog 1 (Homo sapiens), P83916; AlphaScreen HP1-beta / biotin-H3K9me3 peptide binding; Potency, µM (highest dose often 114 µM), actives largely listed as inhibitors; actives 0.56% (n = 390,000); further: nearly all actives have a fitted effect of over 70% in size
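HP1-beta protein (50 nM final) preincubated 30 min at room temperature with biotinylated H3(1-18)K9me3 peptide (50 nM) in PBS pH 7.4, 0.01% Tween-20, then compound added for 30 min. AlphaScreen streptavidin donor/nickel chelate acceptor beads (10 ug/mL final), 30 min dark, luminescence read.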
BAZ2B block: qHTS Assay for Inhibitors of BAZ2B; AID 504333, 2011; Potency, µM (series often up to 114 µM), most hits filed as inhibitors; AlphaScreen BAZ2B-H3K14Ac peptide displacement; actives 4.4% (n = 360,000); further: nearly all actives have a fitted effect of over 60% in size
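In this displacement format the biotinylated H3(5-23) peptide acetylated at Lys14 serves as ligand at 50 nM, with BAZ2B at 50 nM in PBS pH 7.4 containing 0.01% Tween-20. Donor and acceptor beads are 10 ug/mL final.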
TDP1 block: qHTS Assay for Inhibitors of Tyrosyl-DNA Phosphodiesterase (TDP1); actives 0.28% (n = 350,000); Tyrosyl-DNA phosphodiesterase 1 (Homo sapiens), Q9NUW8; recombinant TDP1, AlphaScreen DNA substrate cleavage; Potency, µM (highest dose often 130 µM), most hits filed as inhibitors; AID 485290, 2010; further: nearly all actives have a fitted effect of over 40% in size
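Signal: AlphaScreen proximity between streptavidin donor and anti-FITC acceptor beads on intact substrate. Reaction: Tdp1 1 nM, substrate 15 nM final, 5 min RT after 15 min compound preincubation.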
Hits are given with their value; [ ] = another dose, or the depositor's remark. Compounds with a hit are over-represented: about 5.3% of the library has one in this group of screens. Unless noted, the call rests on the fitted dose curve; in most records, active means well fitted inhibition curve with a large enough effect; inconclusive means small, poorly fitted or top-dose-only effect; inactive means no such curve, though single readings can be large or run the other way.

What do the screens show for `O=C(CSC1=Nc2ccccc2N=C(c2ccc(F)cc2)C1)NCc1ccccc1`?
JMJD2A Tudor: inactive; HP1b binding inh: inactive; BAZ2B block: inactive; TDP1 block: inactive

Results for O=C(O)c1ccccc1NS(=O)(=O)c1ccc(N/N=C/c2cccc(O)c2O)c([N+](=O)[O-])c1 ?
CtBP-E1A blk: inactive; JMJD2A Tudor: 20µM; Six1-Eya2 blk: inconclusive; HP1b binding inh: inconclusive

Results for Cc1cccc(OCC(=O)N2CCC(N3CCCCCC3)CC2)c1 ?
CtBP-E1A blk: inactive; JMJD2A Tudor: 3.2µM; Six1-Eya2 blk: inactive; HP1b binding inh: inconclusive; BAZ2B block: inconclusive; TDP1 block: inactive

Results for Cc1noc(C)c1S(=O)(=O)N(C)C[C@H]1Oc2c(cccc2N(C)C)C(=O)N([C@H](C)CO)C[C@@H]1C ?
CtBP-E1A blk: inactive; JMJD2A Tudor: inactive; Six1-Eya2 blk: inactive; HP1b binding inh: inactive; TDP1 block: 100µM

Results for COCCN1C(=O)C(CC(=O)Nc2ccccc2)SC1=Nc1ccc(OC)cc1 (stereo not drawn) ?
CtBP-E1A blk: inactive; JMJD2A Tudor: inactive; Six1-Eya2 blk: inactive; HP1b binding inh: inactive; BAZ2B block: inactive; TDP1 block: inactive

How did COC(=O)c1c(C)[nH]c(C(=O)C(C)OC(=O)C2CC(=O)N(CCc3ccccc3)C2)c1C (stereo not drawn) do in these assays?
CtBP-E1A blk: inactive; JMJD2A Tudor: inactive; Six1-Eya2 blk: inactive; HP1b binding inh: inactive; BAZ2B block: 56µM; TDP1 block: inactive

What do the screens show for `CC(=O)N1CCc2c(sc3c2c(=O)n(-c2ccccc2)c(=O)n3CC(=O)Nc2cc(C)cc(C)c2)C1`?
JMJD2A Tudor: inactive; HP1b binding inh: inactive; BAZ2B block: inactive; TDP1 block: inactive

How did COc1ccc(Br)cc1/C=N/n1c(-c2ccccc2)n[nH]c1=S do in these assays?
CtBP-E1A blk: inactive; JMJD2A Tudor: inconclusive; Six1-Eya2 blk: inactive; HP1b binding inh: inactive; BAZ2B block: inactive

How did COc1cc(C=NNc2ccc(S(=O)(=O)Nc3ccccc3C(=O)O)cc2[N+](=O)[O-])ccc1O do in these assays?
JMJD2A Tudor: 25.1µM; Six1-Eya2 blk: inconclusive; HP1b binding inh: inconclusive; TDP1 block: inactive

How did S=c1[nH]nc(-c2ccco2)n1/N=C/c1ccc(Cl)c(Cl)c1 do in these assays?
CtBP-E1A blk: inactive; JMJD2A Tudor: 79µM; Six1-Eya2 blk: inactive; HP1b binding inh: inactive; BAZ2B block: inactive; TDP1 block: inactive

Results for CC(C)(C)c1ccc(-c2nc(C#N)c(NCCCn3ccnc3)o2)cc1 ?
CtBP-E1A blk: inactive; JMJD2A Tudor: inconclusive; Six1-Eya2 blk: inactive; HP1b binding inh: inconclusive; BAZ2B block: 35µM; TDP1 block: inactive

Results for COc1ccc(NCC(=O)Nc2ccc(Cl)cc2C)c(OC)c1 ?
CtBP-E1A blk: inactive; JMJD2A Tudor: 50µM; Six1-Eya2 blk: inactive; HP1b binding inh: inconclusive; BAZ2B block: 50µM; TDP1 block: inactive

What do the screens show for `Cc1nn(CC(=O)N2CCN(c3ccccc3F)CC2)c(=O)c2cccn12`?
JMJD2A Tudor: inactive; HP1b binding inh: inactive; BAZ2B block: inactive; TDP1 block: inactive

What do the screens show for `O=C(CSc1ccsc1[N+](=O)[O-])NCCc1ccc(Cl)cc1`?
CtBP-E1A blk: inactive; JMJD2A Tudor: inactive; Six1-Eya2 blk: inactive; HP1b binding inh: inactive; BAZ2B block: inactive; TDP1 block: inactive

Results for Cc1ccc(C(=O)Nc2nnc(S(=O)(=O)N(C)Cc3ccc(Cl)cc3)s2)cc1 ?
JMJD2A Tudor: inactive; HP1b binding inh: inactive; BAZ2B block: inactive; TDP1 block: inactive

Results for CCOC(=O)c1nnn(-c2ccccc2)c1C ?
CtBP-E1A blk: inactive; JMJD2A Tudor: inactive; Six1-Eya2 blk: inactive; HP1b binding inh: inactive; BAZ2B block: inactive; TDP1 block: inactive

How did CC1CCCN(CCOc2ccc(Br)cc2)C1 (stereo not drawn) do in these assays?
CtBP-E1A blk: inactive; JMJD2A Tudor: 20µM; Six1-Eya2 blk: inactive; HP1b binding inh: inactive; BAZ2B block: inconclusive; TDP1 block: inactive

Results for COc1ccc(C(=O)NCCc2sc(-c3ccc(Cl)cc3)nc2C)c(OC)c1 ?
JMJD2A Tudor: inconclusive; HP1b binding inh: inactive; BAZ2B block: inactive; TDP1 block: inactive

Results for COC(=O)c1ccccc1NC(=O)CCS(=O)(=O)c1nc(-c2ccc3c(c2)OCO3)cc(C(F)(F)F)n1 ?
JMJD2A Tudor: inactive; HP1b binding inh: inactive; BAZ2B block: inactive; TDP1 block: inactive

How did CCOC(=O)N1CCN(CC(O)COc2ccc(OC)cc2C(C)(C)C)CC1 (stereo not drawn) do in these assays?
CtBP-E1A blk: inactive; JMJD2A Tudor: inactive; Six1-Eya2 blk: inactive; HP1b binding inh: inactive; BAZ2B block: inconclusive; TDP1 block: inactive

What do the screens show for `CC(C)NC[C@@H](O)c1ccc(O)c(O)c1`?
CtBP-E1A blk: inactive; JMJD2A Tudor: 44.7µM; Six1-Eya2 blk: inactive; HP1b binding inh: inconclusive; BAZ2B block: inconclusive; TDP1 block: inconclusive

Results for Cc1ccc2nc3c(c(N)c2c1)CCN3C ?
CtBP-E1A blk: inactive; JMJD2A Tudor: 25µM; Six1-Eya2 blk: inactive; HP1b binding inh: 35µM; BAZ2B block: 79µM

Results for Cc1ccc(C)n1-c1sccc1C(=O)O ?
CtBP-E1A blk: inactive; JMJD2A Tudor: inconclusive; Six1-Eya2 blk: -68; HP1b binding inh: inconclusive; BAZ2B block: 18µM

Results for COc1ccc(S(=O)(=O)N2CCC(N3CCN(c4ccccc4OC)CC3)CC2)cc1 ?
CtBP-E1A blk: inactive; JMJD2A Tudor: 1.8µM; Six1-Eya2 blk: inactive; HP1b binding inh: 40µM; BAZ2B block: 40µM; TDP1 block: inactive

What do the screens show for `O=C(CCCN1C(=O)/C(=C/c2ccccc2Cl)SC1=S)Nc1ccccn1`?
CtBP-E1A blk: inactive; JMJD2A Tudor: 18µM; Six1-Eya2 blk: inactive; HP1b binding inh: inconclusive; BAZ2B block: inconclusive; TDP1 block: inactive

What do the screens show for `COc1ccc(Br)cc1CN1CCC(N2CCCC2)CC1`?
CtBP-E1A blk: inactive; JMJD2A Tudor: inconclusive; Six1-Eya2 blk: inactive; HP1b binding inh: inconclusive; BAZ2B block: 32µM; TDP1 block: inactive

How did Cc1cccc(-c2noc(-c3cccnc3NCc3ccccc3Cl)n2)c1 do in these assays?
JMJD2A Tudor: inactive; HP1b binding inh: inactive; BAZ2B block: inactive; TDP1 block: inactive

What do the screens show for `c1ccc(CC2CCN(C3=Nc4cccc5cccc3c45)CC2)cc1`?
CtBP-E1A blk: inconclusive; JMJD2A Tudor: 22µM; Six1-Eya2 blk: inconclusive; HP1b binding inh: inconclusive; BAZ2B block: 50µM; TDP1 block: inactive

What do the screens show for `COc1ccc2c(c1)O/C(=C\c1ccco1)C2=O`?
CtBP-E1A blk: inactive; JMJD2A Tudor: inconclusive; Six1-Eya2 blk: inactive; HP1b binding inh: inconclusive; BAZ2B block: 14µM; TDP1 block: inactive

Bioassay records as filed in PubChem.
